# In all, about 310,000 compounds went through this assay and about 14,000 (4.5%) showed an effect of 50% or more. The effect is printed as a negative number. The sample holds strong results, similar compounds and a random draw of the others, so the mix is not that of the screen.
# Molecular target: human ether-à-go-go-related gene (hERG) potassium channel (human, UniProt Q12809)
# Experiment: primary screen, population patch clamp on CHO cells stably expressing hERG; higher = less effect of the substance
# 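Further: peak tail current of the secondary pulse compared with the same well before compound.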
# Chain of human ether-à-go-go-related gene (hERG) potassium channel (Q12809 whole entry, looked up): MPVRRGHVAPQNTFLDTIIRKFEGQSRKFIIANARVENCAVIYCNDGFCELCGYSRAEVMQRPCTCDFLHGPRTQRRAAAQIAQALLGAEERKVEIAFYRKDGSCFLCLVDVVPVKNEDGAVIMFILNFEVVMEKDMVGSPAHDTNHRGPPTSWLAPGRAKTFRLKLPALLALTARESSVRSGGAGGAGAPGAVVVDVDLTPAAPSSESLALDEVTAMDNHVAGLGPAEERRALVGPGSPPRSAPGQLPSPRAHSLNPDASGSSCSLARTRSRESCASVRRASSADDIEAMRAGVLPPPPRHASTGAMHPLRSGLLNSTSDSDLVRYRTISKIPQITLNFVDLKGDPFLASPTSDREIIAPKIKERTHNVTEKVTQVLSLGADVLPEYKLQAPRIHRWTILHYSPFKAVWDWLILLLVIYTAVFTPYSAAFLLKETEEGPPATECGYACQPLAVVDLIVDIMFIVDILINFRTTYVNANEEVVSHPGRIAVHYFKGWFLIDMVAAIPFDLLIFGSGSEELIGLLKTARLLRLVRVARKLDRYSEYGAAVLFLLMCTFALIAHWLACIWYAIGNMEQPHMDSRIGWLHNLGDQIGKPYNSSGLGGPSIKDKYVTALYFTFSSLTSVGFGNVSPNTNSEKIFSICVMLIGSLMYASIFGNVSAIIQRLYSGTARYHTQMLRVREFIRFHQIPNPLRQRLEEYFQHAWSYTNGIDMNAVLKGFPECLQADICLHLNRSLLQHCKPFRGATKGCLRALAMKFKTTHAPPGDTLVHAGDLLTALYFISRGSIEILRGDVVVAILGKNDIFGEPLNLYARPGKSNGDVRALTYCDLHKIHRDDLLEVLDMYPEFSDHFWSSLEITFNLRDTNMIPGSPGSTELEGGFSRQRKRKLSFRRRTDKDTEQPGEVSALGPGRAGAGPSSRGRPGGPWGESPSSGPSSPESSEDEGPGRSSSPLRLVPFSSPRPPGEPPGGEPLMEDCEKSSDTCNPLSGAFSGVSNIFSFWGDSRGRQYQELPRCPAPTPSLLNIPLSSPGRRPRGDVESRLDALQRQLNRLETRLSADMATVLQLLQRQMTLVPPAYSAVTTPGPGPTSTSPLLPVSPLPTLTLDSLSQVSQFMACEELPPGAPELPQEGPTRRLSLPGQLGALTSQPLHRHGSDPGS
row,SMILES,"hERG current change (%, negative = inhibition) at 10uM"
1,CCOc1ccc(NC(=O)COC(=O)CC2CCCCC2)cc1,-6.75%
2,Nc1nc2ccccc2n1/N=C/c1ccc(-c2ccccc2)o1,-11.8%
3,Cc1cc(OC(C)C(=O)NNC(=O)Nc2ccc(F)cc2F)cc(C)c1Cl (centres unmarked),22.3%
4,COc1ccc(CNC(=O)c2cccnc2Sc2ccc(C)c(C)c2)cc1,3.63%
5,N#C/C(=C\c1ccc(N2CCOCC2)o1)C(=O)NCC1CCCO1 (centres unmarked),-0.262%
6,CN(CCc1ccccn1)Cc1ccc(Cl)cc1Cl,-64.3%
7,CCOC(=O)CNC(=S)N(Cc1cccs1)C1CCCC1,-5.82%
8,Cc1cc(NC(=O)CSc2[nH]c(=O)cc(C(F)(F)F)c2C#N)no1,-2.45%
9,COc1cc(NC(=O)c2ccccc2C)c(OC)cc1NC(=O)CN1CCOCC1,-7.78%
10,Cc1ccc(NC(=O)c2sc(N)nc2-c2ccc([N+](=O)[O-])cc2)cc1C,8.18%
11,Cc1nn(Cc2ccc([N+](=O)[O-])cc2)c(=O)n1N(C)c1ncc(C(F)(F)F)cc1Cl,-3.46%
12,CC(C)c1ccc(NC(=S)N(C)CCc2ccccn2)cc1,-8.91%
13,Cc1nn(CC(=O)Nc2ccc(Cl)c(S(=O)(=O)N(C)C)c2)c(C)c1[N+](=O)[O-],-61.3%
14,CCn1c2ccccc2c2cc(CNCc3ccc(OC)cc3OC)ccc21.O=C(O)C(=O)O,-76.2%
15,CN1CCN(c2ccc(Cl)cc2NC(=O)c2ccc(S(=O)(=O)N(C)C)cc2)CC1,1.58%
16,Cc1cc(=O)n2nc(N3CCC(C(=O)NCc4ccc(F)cc4)CC3)sc2n1,-55.5%
17,O=C(Cc1ccccc1F)OCN1C(=O)c2ccccc2C1=O,21.5%
18,CNc1nccc(-c2ccc(F)cc2)c1C#N,6.25%
19,COc1ccccc1N1CCN(C(=O)COc2cc(C)cc(C)c2)CC1,10.8%

row,SMILES,"hERG current change (%, negative = inhibition) at 10uM"
1,O=C(CN1CCN(C(=O)C2CC2)CC1)Nc1cc(C(F)(F)F)cc(C(F)(F)F)c1,-54.4%
2,O=C(c1cc(F)cc2c1OCOC2)N1CCN(c2ccc(F)cc2)CC1,-16%
3,Cc1cc(C(F)F)n2ncc(C(=O)NCCc3ccc(Cl)cc3)c2n1,-45%
4,CCOc1ccc(NS(=O)(=O)c2ccc(C(=O)NCC3(N4CCCCC4)CCCCC3)cc2)cc1,-11%
5,O=C(NCCC1CCCCN1S(=O)(=O)c1cccs1)C(=O)Nc1ccccc1 (centres unmarked),-10.1%
6,N#CCSc1nc(-c2ccccc2)nc2ccccc12,7.83%
7,COc1ccccc1N1CCN(C(=O)CSc2ncccc2-c2nc3ccccc3[nH]2)CC1,-23.7%
8,N=c1c(S(=O)(=O)c2ccc(Cl)cc2)cc2c(=O)n3ccccc3nc2n1C1CCCC1,14%
9,CN(C)CCCNC(=O)c1cc2sc3ccccc3c2s1.Cl,-64.7%
10,O=C1CC2(CCCCC2)Oc2ccc(Cl)cc21,1.26%
11,COc1ccccc1CN(C)C(=O)c1cccc(S(=O)(=O)N2CCc3ccccc3C2)c1,-4.08%
12,C/C(=N/NC(=O)CC(=O)N/N=C(\C)c1ccc([N+](=O)[O-])cc1)c1ccc([N+](=O)[O-])cc1,-28.8%
13,CCCn1c(N)c(C(c2ccc(C(=O)OC)cc2)N2CCN(c3ccccc3)CC2)c(=O)[nH]c1=O (centres unmarked),-9.93%
14,CC(=O)c1cccc(OCC(=O)Nc2cccc(C(=O)Nc3c(C)n(C)n(-c4ccccc4)c3=O)c2)c1,-7.78%
15,CN1C2CCC1CC(NC(=O)c1ccc(Cl)cc1)C2 (centres unmarked),7.55%
16,CCOC(=O)C1=C(CN2CCN(C(=O)OCC)CC2)NC(=O)NC1c1ccc2c(c1)OCO2 (centres unmarked),-18.4%
17,COc1cc2c(cc1O)C[C@H]1c3c(cc(O)c(OC)c3-2)CCN1C,-70.1%
18,CCc1cccc(NC(=O)C2CCCN2S(=O)(=O)c2ccc3c(c2)CC(C)N3C(C)=O)c1 (centres unmarked),-71.2%
19,CC(C)Cc1nc2oc3c(=O)[nH]cnc3c2c2c1CCCC2,-6.24%

row,SMILES,"hERG current change (%, negative = inhibition) at 10uM"
1,COc1ccc(S(N)(=O)=O)cc1C(=O)NCC(C)(C)N1CCOCC1,8.36%
2,Cc1cc(C)n(CC(O)COc2ccc(F)cc2)n1 (centres unmarked),9.76%
3,O=C(O)c1nccnc1C(=O)Nc1ccc(Oc2c(Cl)cccc2Cl)nc1,-26.1%
4,O=C(Nc1ccccc1)C(c1ccccc1)c1ccccc1,15.1%
5,CCCCc1nc(Cl)c(C#N)c2c1CSC(C)(C)C2,-13.1%
6,CN(C)C(=O)N1CCC(C(=O)N2CCCC(C(=O)c3cccc4ccccc34)C2)CC1 (centres unmarked),-33.8%
7,Cc1occc1C(=O)NC1CCCN(Cc2ccc(CC(C)C)cc2)C1 (centres unmarked),-38%
8,COc1cccc(OC)c1C(=O)N1CCN(Cc2ccc3c(c2)OCO3)CC1,-12%
9,CC(=O)n1cc([C@@H]2C=C(C(=O)N3CCN(C)CC3)O[C@H](OCc3ccc(CO)cc3)C2)c2ccccc21,-41.7%
10,N=c1c(C(=O)NC2CCCC2)cc2c(=O)n3ccccc3nc2n1C1CCCCC1,-79%
11,O=C(COc1ccccc1O)Nc1ccccc1Cl,-4.32%
12,COc1ccc(NC(=O)CCCC2=NS(=O)(=O)c3ccccc3N2)cc1,17%
13,Cc1ccccc1-c1nc(CN2CCC(C(=O)NCCC3=CCCCC3)CC2)c(C)o1,-66.7%
14,COc1ccccc1CNn1c(-c2cccc(C)c2)nc2ccccc2c1=O,-11%
15,C[C@H]1CN=C(Nc2ccccc2)N1CC1CCCCCC1,-24.5%
16,COc1ccc(-c2[nH]ncc2CN2CCC(OCc3cccnc3)CC2)c(F)c1,-37.1%
17,CCN(CC)CC#CCC(O)(c1ccccc1)C1CCCC1.Cl (centres unmarked),-11.7%
18,O=C(Nc1ccccc1)N(Cc1cccnc1)Cc1ccco1,-32.9%

# From PMC4336329 (PLoS ONE, 2015)
